Only some compounds are listed: those with a hit (about 10% of all), similar ones and a draw of the others.
GLA spleen mod: inhibits or activates alpha-galactosidase in human spleen homogenate; Potency, µM (titrated, usually from 80 µM), for the others: top-dose activity change, negative = inhibition, most hits filed as inhibitors; human spleen homogenate, 4MU-alpha-Gal fluorescence, 40 min; 0.008% of 240,000 active; P06280;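 also: potency is read from the fitted curve at half-maximal effect; 0% = enzyme with vehicle and -100% = no enzyme basal signal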
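Human spleen homogenate (1 ug) as enzyme source, 4-methylumbelliferyl-alpha-D-galactopyranoside 1 mM final, citrate/phosphate pH 5.0 with 0.01% Tween-20. Compounds 40 min at 37C, NaOH/glycine stop; fluorescence Ex 365/Em 440, Hill-fit AC50.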
HPGD inh: inhibitors of human 15-hydroxyprostaglandin dehydrogenase (HPGD); P15428; purified HPGD, NADH fluorescence kinetic, PGE2 substrate; Potency, µM, for the others: at the top dose activity change, negative = inhibition, most hits filed as inhibitors; 4.3% of 150,000 active; AID 894; active = well fitted inhibition curve with a large enough effect, not every such curve was filed as active; inconclusive = small, poorly fitted or top-dose-only effect, or another doubt; inactive = no such curve, though single readings can be large or run the other way; also: potency is read from the fitted curve at half-maximal effect
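20 nM HPGD preincubated 15 min at room temperature with compound in 50 mM Tris-HCl pH 8, 0.01% Tween 20. Started with 1 mM NAD+ and 30 uM prostaglandin E2; NADH fluorescence (360/450 nm) read 5 times over 30-s intervals, last minus first.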
ALDH1A1 block: blocks purified human ALDH1A1 activity; Potency, µM (top dose mostly 75.3 µM), for inactives: at the top dose activity, negative = inhibition, most hits filed as inhibitors; AID 1030; 7.3% of 220,000 active; Purified ALDH1A1, NADH fluorescence, propionaldehyde substrate; P00352; active = well fitted inhibition curve with a large enough effect, not every such curve was filed as active; inconclusive = small, poorly fitted or top-dose-only effect, or another doubt; inactive = no such curve, though single readings can be large or run the other way;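 also: potency is read from the fitted curve at half-maximal effect; plate controls were no enzyme wells and a reference inhibitor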
GLA inh pH 4.5: inhibitors of human alpha-galactosidase A at pH 4.5; 230,000 tested, under 10 active; activity change, negative = inhibition, % at 105 µM; P06280; AID 1467; purified enzyme, 4-MU-alpha-Gal fluorescence, pH 4.5;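 also: 0% = full activity with enzyme and -100% = basal without enzyme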
ALOX12 inhib: 12-hLO (ALOX12) enzyme inhibition; Potency, µM (highest dose often 57.1 µM), for inactives: at the highest dose activity change, negative = inhibition, hits mostly inhibitors; P18054; purified 12-hLO, xylenol orange hydroperoxide absorbance; 0.12% of 150,000 active; also: potency is read from the fitted curve at half-maximal effect; nearly all actives have a fitted effect of over 55% in size
Target sequence (P18054 whole entry, looked up): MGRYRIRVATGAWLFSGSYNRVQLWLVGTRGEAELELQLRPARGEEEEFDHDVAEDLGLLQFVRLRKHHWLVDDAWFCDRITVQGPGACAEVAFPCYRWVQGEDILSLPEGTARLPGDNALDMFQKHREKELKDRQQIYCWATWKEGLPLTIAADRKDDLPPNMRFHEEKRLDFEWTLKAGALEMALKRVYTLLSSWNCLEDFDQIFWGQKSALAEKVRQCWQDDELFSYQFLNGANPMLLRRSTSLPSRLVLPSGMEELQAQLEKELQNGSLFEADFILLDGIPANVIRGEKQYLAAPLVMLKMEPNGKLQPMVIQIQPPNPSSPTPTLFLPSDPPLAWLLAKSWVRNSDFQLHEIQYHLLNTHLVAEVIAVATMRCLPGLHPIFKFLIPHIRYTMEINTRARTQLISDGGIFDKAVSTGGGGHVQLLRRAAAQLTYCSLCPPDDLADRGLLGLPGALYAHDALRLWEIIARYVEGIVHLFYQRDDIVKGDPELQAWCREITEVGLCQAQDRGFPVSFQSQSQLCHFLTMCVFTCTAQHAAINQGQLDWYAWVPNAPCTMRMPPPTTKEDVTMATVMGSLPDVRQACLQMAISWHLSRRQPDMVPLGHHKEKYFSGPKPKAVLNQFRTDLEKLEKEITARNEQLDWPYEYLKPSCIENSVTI
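Purified human 12hLO (150 nM final) was preincubated with compounds for 15 min at room temperature in 25 mM Hepes pH 7.0, 0.01% Triton X-100, then reacted with 40 uM arachidonic acid for 30 min. Hydroperoxide was detected with ferrous iron/xylenol orange.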
PNC inhibitor: blocks assembly of the perinucleolar compartment. PC3M PTB-GFP, PNC prevalence imaging, 16 h; hits give low values. activity change (PNC), negative = inhibition, % at 10 µM. 3.1% of 140,000 active;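 active = readout at or below -70, meaning at least 70% loss of cells showing the perinucleolar compartment, a nuclear body marking cancer cells; inconclusive = readout between -30 and a set limit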;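 also: plate controls were DMSO wells for no effect and camptothecin positive control wells for full effect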
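PC3M cells stably expressing PTB-GFP, 750–1000 cells/well, treated 16 h at 37 °C with compound (23 nl of library stock), in duplicate. After paraformaldehyde fixation and Hoechst stain, imaged at 20x; PNC prevalence scored by image analysis.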
Active calls of the source: *; u = inconclusive; x = no result given; ! = repeats disagree; [ ] = dose if it differs, or a comment. Unless noted, calls follow the shape of the dose curve; as a rule, active = well fitted curve in the direction sought with a large enough effect; inconclusive = small, poorly fitted or top-dose-only effect, or another doubt; inactive = no such curve, though single readings can be large; an effect the other way counts as inactive or inconclusive. Unless noted, % is scaled to controls: 0 for no effect and ±100 for the full control effect.

SMILES | GLA spleen mod | HPGD inh | ALDH1A1 block | GLA inh pH 4.5 | ALOX12 inhib | PNC inhibitor
CCCn1c(=O)c(C(=O)c2ccccc2)nc2ccccc21 | 0% | -2% | -20% | -13 | 7% | u
O=C1[C@@H]2C(c3cccnc3)=NO[C@@H]2C(=O)N1c1ccc(Br)cc1 | 4% | x | 7.9µM* | 1 | x | x
C[C@@H]1C[C@@H]2[C@H]3CCC4=CC(=O)C=C[C@]4(C)[C@]3(Cl)[C@@H](O)C[C@@]2(C)[C@@]1(O)C(=O)CO | x | x | x | x | -2% | x
CC(=O)O[C@@H]1CC(C)=C2[C@H]1[C@H](C)CC[C@H]2/C=C(\C)C(=O)O | -11% | -5% | -5% | x | 1% | x
C[C@@H]1C(=O)OC2C[C@@]34[C@H]5C[C@@H](C(C)(C)C)[C@@]36C(O)C(=O)O[C@H]6O[C@@]4(C(=O)O5)[C@]21O (some centres undefined) | -3% | 4% | 0% | -1 | -2%[0.00818 µM] | x
Cc1sc(-n2c(C)cc(/C=C3\SC(=S)NC3=O)c2C)c(C#N)c1C | 3% | u | 12% | x | -2% | 41
CC(=O)c1c(C)n(-c2ccccc2)c2ccc(O)cc12 | 1% | 5µM* | -3% | -9 | -4% | 6
Brc1ccc2c(c1)OCCOCCOCCOCCOCCOCCO2 | -4% | -3% | 15% | -1 | 3% | 21
COc1cccc(CNC(=O)CSCc2cnn(-c3ccccc3)c2-n2cccc2)c1 | 2% | -17% | -9% | -3 | -4% | u
O=C(O)CC(Sc1n[nH]c(=S)s1)C(=O)O (centres undefined) | -7% | x | 13µM* | -2 | x | x
COc1cccc(C(=O)Nc2ccc(C3CC3(Cl)Cl)cc2)c1 (centres undefined) | 5% | x | 11µM* | -6 | x | x
O=C(NC1CC2CCCC(C1)N2S(=O)(=O)c1ccccc1)C1CCCCC1 (centres undefined) | 1% | -11% | 28µM* | -1 | -2% | 84
O=C(CSc1nc2ncccc2[nH]1)c1cccc([N+](=O)[O-])c1 | 6% | u | 8.9µM* | -13 | 5% | -113*
CC(C)C(C(=O)NCC1CCCO1)N(Cc1ccco1)C(=O)CNS(=O)(=O)c1ccc(F)cc1 (centres undefined) | 1% | -1% | 10% | -4 | -3% | -19
CC(C)c1ccc(C2CC(=O)N3CN(Cc4ccco4)CSC3=C2C#N)cc1 (centres undefined) | 7% | 16µM* | 14µM* | 2 | u | -16
Cc1ccnc(NC(=O)CCC(=O)N(CC(=O)NC2CCCCC2)C2CCCC2)c1 | 4% | x | x | 1 | x | x
Cn1c(N)c(C(=O)NCc2ccccc2)sc1=S | -6% | u | 20µM* | -9 | -3% | -6
Cc1cccc(OCCCC(=O)NCc2ccco2)c1 | 9% | -19% | 5% | 6 | 4% | 72
CCC(=O)N(Cc1ccco1)c1nc(C(=O)Nc2ccc(Cl)cc2)c(C)s1 | 0% | u | 22µM* | -3 | -2% | 29
Cn1cnnc1Sc1ccc(/C=C(\CCC(=O)O)c2nc3ccccc3s2)cc1[N+](=O)[O-] | 5% | x | 12µM* | -6 | x | x
CC(NC(=O)c1cc(F)c(F)cc1Cl)c1ccncc1 (centres undefined) | -1% | x | 1% | 9 | x | x
CC1(C)Cc2c(c(-c3ccco3)[nH]c(=O)c2C#N)CS1 | 3% | 14µM* | 5.6µM* | 4 | -16% | -21
CCCCN(CC)CCNC(=O)Cn1cnc2sc(C)c(S(=O)(=O)N3CCOCC3)c2c1=O | -10% | -10% | -8% | -5 | -3% | -100*
CCc1ccc(NS(=O)(=O)c2ccc3[nH]cc(C(=O)NCC4CCCO4)c(=O)c3c2)cc1 (centres undefined) | 11% | u | u | x | -1% | u
Cc1c(N=Cc2ccc(O)c(Br)c2)cccc1[N+](=O)[O-] | -6% | u | 22µM* | -6 | -3% | u
CCOc1ccc2cc(C#N)c(SCC(=O)N3CCOCC3)nc2c1 | -5% | u | 3.5µM* | 2 | -10% | u
COc1cc(CN2CCCCC2)cc2cc(C(=O)O)c(=O)oc12 | x | -7% | 2%[13.5 µM] | x | -4%[11.4 µM] | x
COC(=O)[C@@]1(Cc2ccc(OC)cc2)[C@H]2c3cc(C(=O)N4CCCC4)n(CCc4c[nH]c5cc(F)ccc45)c3C[C@H]2CN1C(=O)c1ccccc1 | -4% | -8% | -15% | -13 | -18% | x
COc1ccc(NC(=O)C=C(C)C)cc1Cl | 1% | 18µM* | -9% | 4 | -15% | 32
